KCNH2 WT inh: KCNH2 (human, wildtype) channel inhibition | U2OS, BacMam KCNH2, thallium flux FluxOr; stronger effect = lower value | Q12809 | 340,000 tested, 0.37% active | activity change, % at 1.84 µM | AID 720551;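 active means maximum activity change below -70%; inconclusive means maximum activity change between -70% and -50%; inactive means maximum activity change above -50%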; further: on the % scale 0 is the no-effect control and ±100 the full control effect
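U2OS cells were transduced with wild-type KCNH2 virus (2.03 x 10^8 / mL) for 4 h at room temperature, then cultured overnight at 37 C. Thallium flux was read with FluxOr dye. Rate constants were normalized to DMSO controls.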
A-T KAP1 phos: potential ataxia-telangiectasia treatments restoring KAP-1 phosphorylation; AID 485349; Potency, µM (series often up to 57.5 µM), without a hit: at the top dose activation, hits mostly activators; 320,000 tested, 0.19% active; F2112 A-T fibroblasts, KAP-1 phosphorylation AlphaLISA; neocarzinostatin DNA damage 30 min before lysis; further: potency means the concentration at half of the fitted maximal effect; % of control where 0% means no effect; nearly all actives have a fitted effect of over 45% in size
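ATM-like activity read as KAP-1 phosphorylation via AlphaLISA donor/acceptor antibody pairs after lysis and 6 hr at 25C. Cells were ATM-null patient fibroblasts (F2112, hTERT), dosed 60 min, then exposed to the DSB inducer NCS for 30 min.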
12-LOX inh: ALOX12 (human) lipoxygenase inhibition; purified 12hLO, xylenol orange hydroperoxide absorbance; P18054; 580,000 tested, 1.1% active; Potency, µM (doses to about 108 µM), for the others: at the highest dose activity change, negative = inhibition, usual class: inhibitors; AID 1671190; further: potency means the concentration at half of the fitted maximal effect; on the % scale 0 is the no-effect control and ±100 the full control effect
Target sequence (P18054 whole entry, looked up): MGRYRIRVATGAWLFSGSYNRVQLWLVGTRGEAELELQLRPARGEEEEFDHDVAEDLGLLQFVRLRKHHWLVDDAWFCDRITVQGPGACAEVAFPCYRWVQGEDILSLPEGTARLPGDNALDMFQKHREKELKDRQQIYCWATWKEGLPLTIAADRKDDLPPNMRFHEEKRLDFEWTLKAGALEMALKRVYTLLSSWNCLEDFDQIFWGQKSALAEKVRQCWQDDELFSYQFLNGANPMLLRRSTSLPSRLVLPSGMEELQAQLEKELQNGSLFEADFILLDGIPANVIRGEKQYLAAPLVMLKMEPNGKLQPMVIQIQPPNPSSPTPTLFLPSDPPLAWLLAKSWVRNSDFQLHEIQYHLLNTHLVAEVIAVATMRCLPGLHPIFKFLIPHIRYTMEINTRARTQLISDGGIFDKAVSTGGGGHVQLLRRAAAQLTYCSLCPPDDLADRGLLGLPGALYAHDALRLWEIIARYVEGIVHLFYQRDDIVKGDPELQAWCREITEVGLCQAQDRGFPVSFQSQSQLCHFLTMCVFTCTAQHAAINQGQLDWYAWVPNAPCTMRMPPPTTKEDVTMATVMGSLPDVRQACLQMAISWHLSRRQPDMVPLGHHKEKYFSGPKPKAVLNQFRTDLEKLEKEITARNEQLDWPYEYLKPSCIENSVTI
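Purified human 12hLO (150 nM final) in 25 mM Hepes, 0.01% Triton X-100, pH 7.0 was preincubated 15 min at room temperature with compound. Then 40 uM arachidonic acid was added, 30 min. Hydroperoxide was read by Fe-XO absorbance ratio 573/405 nm.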
KCNH2 3.1 inh: inhibitors of human KCNH2 3.1 potassium channel isoform | activity change, % (tested at about 1.8 µM) | AID 720553 | U2OS KCNH2 3.1, thallium flux FluxOr; stronger effect = lower value | 340,000 tested, 0.95% active;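 active means maximum activity change below -70%; inconclusive means maximum activity change from -70% to -50%; inactive means maximum activity change above -50%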;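 further: thallium influx rate constant from kinetic fluorescence after stimulation buffer; on the % scale 0 is the no-effect control and ±100 the full control effect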
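Measured as rate of thallium-driven FluxOr signal in transduced U2OS cells carrying the 3.1 channel, read kinetically for 2 min upon stimulation; values are rate constants scaled to DMSO control wells.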
Active calls of the source: *; i = inactive; ? = inconclusive; nt = no result given; [ ] = another dose, or the depositor's remark. The list is not random: actives were taken first. Their share in the collection is about 1.8%. Unless noted, the call rests on the fitted dose curve; in most records, active means well fitted curve in the direction sought with a large enough effect; inconclusive means small, poorly fitted or top-dose-only effect, or another doubt; inactive means no such curve, though single readings can be large; an effect the other way counts as inactive or inconclusive.

SMILES	KCNH2 WT inh	A-T KAP1 phos	12-LOX inh	KCNH2 3.1 inh
Cc1cc(C)cc(NC(=O)c2cc(S(=O)(=O)N3CCCC3)cn2C)c1	10.8	6.4%	44.6%	-106.7*
CCOc1cc(/C=N/Nc2ccc(S(=O)(=O)Nc3ccccc3C(=O)O)cc2[N+](=O)[O-])cc(Cl)c1O	-6.2	nt	35.5µM*	9.9
CCN1C(=O)C(CC(=O)Nc2ccc(OC)cc2)N(CCCN2CCN(c3ccc(F)cc3)CC2)C1=S (stereo unspecified)	-75.5*	-3.4%	0.8%	-82.9*
O=C1NCc2ccccc2CC12CCN(Cc1ccc(Br)cn1)CC2	nt	nt	2.7%[6.33 µM]	nt
Cc1ccc(OCC(O)Cn2c(=N)n(Cc3ccccc3)c3ccccc32)cc1 (stereo unspecified)	-93.7*	-1.3%	-19.1%	-74.7*
CCOc1ccc(CN2CCN(Cc3cc4c(cc3Cl)OCO4)CC2CCO)cc1 (stereo unspecified)	-110.7*	15.2%	-10.2%	-119.2*
CSc1ccccc1NC(=O)c1ccccc1	nt	1.2%	-7.6%	25.3
Cc1ccc(-c2ccnc(=S)[nH]2)cc1C	nt	nt	2.51µM*	nt
Cc1ccc(NCCC(=O)c2cc3ccccc3o2)cc1Br	nt	nt	35.5µM*	nt
Cc1ccc(-c2nnc(C3CN(C(=O)Cc4cccc(C)c4)CC34CCOCC4)o2)cc1 (stereo unspecified)	nt	nt	-12.8%	nt
COc1cc(C(=O)Oc2cccc(/C=N/NC(=O)c3cc(C)[nH]n3)c2)cc(OC)c1OC	-2.1	-3.8%	4.1%	6.0
CCCNC(=O)c1csc2c1CCCCC2	0.2	4.7%	0.0%	-78.0*
O=C1NCc2ccccc2CC12CCN(Cc1ccc([N+](=O)[O-])cc1)C2 (stereo unspecified)	nt	nt	50.1µM*	nt
Cc1ccc(C)c(S(=O)(=O)N2CCCC(Cn3c(C4CC4)nc4cccnc43)C2)c1 (stereo unspecified)	nt	nt	20.8%	nt
CCN(CC)c1ccc(N=Nc2nn(C)c(C)c2[N+](=O)[O-])cc1	-124.9*	-2.4%	-6.0%	3.4
O=C(NC(=S)Nc1cccc(Cl)c1N1CCCCC1)c1ccc2c(c1)OCCO2	-9.7	-2.8%	15.8µM*	9.0
CN(C)CCCN(C(=O)CCc1ccccc1)c1nc2ccc(Br)cc2s1	-35.7	5.1%	?	-87.0*
Cc1c(C(=O)N2CCN(CC(=O)Nc3ccccc3Cl)CC2)oc2ccc(Br)cc12	-28.7	1.1%	0.9%	-73.4*
CC(=O)Nc1ccc(CN2CCn3c(nnc3C3CCNCC3)C2)cc1	nt	nt	11.2µM*	nt
COc1ccc2nc(/C(C#N)=C\c3ccco3)[nH]c2c1	nt	nt	39.8µM*	nt
Cc1sc(/N=C/c2ccc(C(C)(C)C)cc2)c(C#N)c1C	nt	nt	-20.6%	nt
COC(=O)CCNC(=O)/C=C/c1cccc(C)c1	nt	nt	5.3%	nt
C/C(=N\NC(=S)Nc1c(C)cccc1C)c1cc2ccccc2o1	-8.4	7.4%	?	-5.0
CC[C@]12c3[nH]c4ccccc4c3CCN1C(=O)C(CC(=O)NCCCOC)C[C@@H]2C(=O)N1CCN(C(=O)C2CC2)CC1 (stereo partly specified)	21.4	14.9%	8.8%	-6.3
O=C(NCCc1ccccc1)/C(=C\c1ccc([N+](=O)[O-])cc1)NC(=O)c1ccc(Br)cc1	-8.1	-4.0%	-15.8%	-17.0
SMILES	KCNH2 WT inh	A-T KAP1 phos	12-LOX inh	KCNH2 3.1 inh
CCOC(=O)CCNC(=O)c1ccccc1Cl	nt	nt	4.6%	nt
COc1ccc(Cl)cc1-c1ncc2c(n1)OCCN(c1ccccc1)C2=O	nt	nt	1.5%[176 µM]	nt
CCOc1ccc(C=NNc2ccc(S(=O)(=O)Nc3ccccc3C(=O)O)cc2[N+](=O)[O-])cc1OC	6.9	-7.7%	nt	-1.0
CS(=O)(=O)N1CCC(C(=O)Nc2cccc(Cl)c2)CC1	-3.3	0.3%	-0.8%	-7.0
O=C1C2CC=C(Cl)CC2C(=O)N1CCc1ccccc1 (stereo unspecified)	-2.9	2.3%	10µM*	-9.6
Cc1cc(C)n(-c2ccc([N+](=O)[O-])cc2)n1	5.4	9.1%	-8.1%	-106.8*
COc1ccc(C(C(=O)O)N2CCN(Cc3csc(C)n3)CC2)c(C)c1 (stereo unspecified)	nt	nt	22.4µM*	nt
CN(c1ncnc2scc(-c3ccc(Cl)cc3)c12)C1CCS(=O)(=O)C1 (stereo unspecified)	nt	nt	3.1%	nt
Cc1ccc(/C=C2\SC(N3CCN(C(c4ccccc4)c4ccccc4)CC3)=NC2=O)o1	7.5	-6.0%	3.55µM*	-5.0
O=C(O)CNS(=O)(=O)c1ccc(I)cc1	nt	nt	-3.5%	nt
CCn1nc(C)c(CN2CCC(C(=O)Nc3cccc(-c4cccc(Cl)c4)c3)CC2)c1C	-94.1*	0.5%	6.9%	-95.1*
CCCN1CCC(N2CCC(C(=O)Nc3cccc(-c4cccc(F)c4)c3)CC2)CC1	nt	nt	14.9%	nt
COC(=O)[C@H](CC(C)C)NC(=O)N1CCCCC1	-0.3	-12.3%	?	-126.0*
COc1ccc(CN2CCNc3cc(-c4ccccc4)ncc3C2)cn1	nt	nt	23.6%[176 µM]	nt
Cc1ccc(Nc2nc(-c3ccc(F)cc3)cs2)nc1	4.0	10.0%	?	-6.0
Cc1cc(C)n2nc(C)c(-c3ccccc3)c2n1	2.9	nt	0.0%	4.4
Cc1noc([C@@H]2CC(F)(F)CN2)n1	nt	nt	24.8%	nt
Cc1ccc(-c2cc(C(=O)N3CC(C)CC(C)C3)c3ccccc3n2)o1 (stereo unspecified)	-1.9	4.7%	35.5µM*	-7.5
Cc1cc(C)cc(C(=O)N(CCc2ccccc2)C2CC3CCC(C2)N3C)c1 (stereo unspecified)	-8.2	1.7%	-45.8%	-87.8*
CNC(=O)NC(=O)CN(C)C1CCCC1	nt	nt	0.7%	nt
Cc1ccc2nc(/C(C#N)=C/c3ccc(O)c(O)c3)[nH]c2c1	-5.8	-13.5%	7.08µM*	-20.6
COC(=O)[C@@H]1Cc2c([nH]c3ccccc23)[C@H]2C[C@@H](NCCCn3ccnc3)C[C@@H](c3ccccc3F)N21	nt	nt	40.6%	nt
COc1ccc(C[C@H]2CN3C(=NC[C@H]3Cc3ccccc3)N2CCNC(=O)CCC2CCCCC2)cc1	-107.2*	7.8%	?	?
COc1ccc(NC(=O)N2CCN(c3cc(-c4noc(C)n4)ccc3C)CC2)c(OC)c1	nt	nt	-22.7%	nt
S=c1[nH]nc(CSCCOc2ccc(Cl)cc2Cl)o1	-154.4*	1.2%	?	-165.6*
CC(=O)N1CCC(N[C@@H]2C[C@H](COc3cccc(C)n3)[C@@H](O)[C@H]2O)CC1	nt	nt	15.8µM*	nt
N=c1n(Cc2ccccc2)c2ccccc2n1Cc1ccccc1	2.7	-0.7%	?	-49.5
CN(C)c1cc(-c2cccc(NS(C)(=O)=O)c2)ncn1	nt	nt	35.5µM*	nt
O=C(N[C@H]1CO[C@H]2[C@@H]1OC[C@@H]2n1nnnc1Oc1ccccc1)c1cncnc1	nt	nt	19.8%[176 µM]	nt
Cc1cccc(NC(=O)N(C)C(c2ccc(Cl)cc2)c2nccn2C)c1 (stereo unspecified)	nt	nt	34.2%	nt
